Data on 53 compounds can be found in ChEMBL document CHEMBL3988442, “University of Dundee, Small-Polar-MMV Screening Library” (2021).

Screen size: about 69,000 compounds; about 1,000 (1.4%) showed an effect of 50% or more. The sample holds strong results, similar compounds and a random draw of the others, so the mix is not that of the screen.

For the test, the system named is Leishmania donovani. As to the kind of experiment: Leishmania intramacrophage assay. It is filed as functional, organism-based. Set-up: scale not given: in the data most compounds retested in dose-response had high values.

For `COc1ccc(C)cc1NC(=O)Nc1cnc(N2CCCC2)nc1`, the “Percent Effect” value (30.3 µM, […]) is recorded as -0.2164%. Consider `COc1ccc2nnc(C(=O)NC3CCCC3)nc2c1`, for which the “Percent Effect” value (30.3 µM, […]) is given as 8.289%.

Turning to `CCCS(=O)(=O)N1CCC2(CC1)CN(c1ccccn1)CCO2.O=C(O)C(F)(F)F`, the “Percent Effect” value (30 µM, 30.03 µM) turned out to be 10.12%.

Consider `CS(=O)(=O)Cc1ccc(Cl)cc1NCc1ccccc1F`, for which the “Percent Effect” value (30.3 µM, […]) was found to be 17.75%. Regarding `CS(=O)(=O)Cc1ccccc1NCc1cc(Cl)ccc1Cl`, the “Percent Effect” value (30.3 µM, […]) turned out to be 50.41%. On the same count and under the same terms, the figure for `CS(=O)(=O)Cc1ccc(Cl)cc1NCc1cccc(F)c1F` is 15.72%.

For `CC(O)CN1CCN(C(=O)c2ccc(N(C)C)nc2)CC1` (stereo not drawn), the “Percent Effect” value (30 µM, 30.03 µM) amounted to 21.97%. Still for that read-out and setting: the figure for `Cn1ncc(C(=O)N2CCCC(n3cccn3)C2)c1C1CC1` (stereo not drawn) is -6.982%; for `COc1ncccc1NC(=O)N(Cc1ccc(C)o1)C1CC1` it is 53.3%; for `CCN(C(=O)Nc1cccnc1OC)C1CC1` it is 22.39%.

Regarding `COc1ncccc1NC(=O)N(Cc1ccco1)C1CC1`, the “Percent Effect” value (30 µM) is reported as 6.992%. Take `O=C1CCc2cc(OCCN3CCc4cncnc4C3)ccc2N1`: the “Percent Effect” value (30.3 µM, […]) turned out to be 41.19%. The same measure, in the same setting: the result for `CCn1c(N)nc2cc(C(=O)NCCc3ccccc3F)cnc21` reads -34.47%; that for `CC(=O)c1ccc(C(=O)N2CCCCC2c2nc[nH]n2)cc1` (stereo not drawn), 66.49%. `COc1ccnc(N2CCN(C(=O)c3csc(C4CC4)n3)CC2)n1`: the “Percent Effect” value (30 µM, 30.03 µM) was 15.31%.

Turning to `CC(C)OCCC(=O)NS(=O)(=O)N1CCOc2ccccc21`, the “Percent Effect” value (30.3 µM, […]) is listed as -11.14%. Same read-out and setting: the result for `CN(CC(=O)Nc1ccccc1C(=O)NC1CC1)Cc1ccccc1Cl` reads 31.64%; that for `CC(C)SCC(=O)NCc1cc2n(n1)CCCN(C1CCCCC1)C2`, 64.6%.

On to `Cc1ccccc1C(CNc1ncnc2c1CCNCC2)N(C)C` (stereo not drawn), for which the “Percent Effect” value (30.3 µM, […]) was -7.029%.

As for `c1ccc(OCCNCc2cccs2)nc1`, the “Percent Effect” value (30.3 µM, […]) was 46.82%. The same measure, in the same setting: the figure for `O=C(CN(Cc1cccc(F)c1)CC1CCCO1)N1CCCC1` (stereo not drawn) is -8.596%; for `C[C@H](NC(=O)c1cnc(-c2ccccc2)nc1O)C(N)=O` it is 12.89%; for `C[C@@H]1CN(Cc2nc(Cc3ccccc3F)no2)C[C@H](C)O1` it is 14.95%. With `COc1ccccc1C1(CNc2snc(Cl)c2C#N)CCOCC1`, the “Percent Effect” value (30.3 µM, […]) is recorded as -16.98%. On to `CCn1c(N)nc2cc(C(=O)NCCc3ccccc3C)cnc21`, for which, under “30 µM, 30.03 µM”, the “Percent Effect” value was determined as 29.75%. Consider `C/N=C1/c2cc3cc(OC)ccc3n2CCN1Cc1ccccc1.Cl`, for which the “Percent Effect” value (30.3 µM, […]) was determined as 64.09%.

As to `O=C(O)C(F)(F)F.O=C(O)C(F)(F)F.c1ccc(O[C@H]2CO[C@@]3(CCN(Cc4ccc5c(c4)OCO5)C3)C2)nc1`, where the note is “30.3 µM, […]”, the “Percent Effect” value is 57%. Regarding `Cc1cnn(CCNCC(O)c2cccc(Br)c2)c1` (stereo not drawn), the “Percent Effect” value (30.3 µM, […]) stood at 97.73%. Regarding `c1ccc(CN2CCC(CNc3ncnc4c3CCNCC4)CC2)cc1`, the “Percent Effect” value (30.3 µM, […]) was determined as -23.91%. `Cc1ccccc1CC1(CO)CCCN(c2ncccc2C#N)C1` (stereo not drawn): for the setting “30 µM, 30.03 µM”, the “Percent Effect” value worked out at 15.87%. Turning to `O=C(c1ccc(-c2ccc(O)nc2)s1)N1CCCCCC1`, for the setting “30.3 µM, […]”, the “Percent Effect” value was found to be 19.86%. For the compound `O=C(Cc1ccccc1)NC[C@H]1Cn2ccnc2CO1`, the “Percent Effect” value (30.3 µM, […]) was 5.132%.

As to `Cc1nn(-c2ccccn2)c(C)c1[C@@H]1C=C[C@@H](NC(=O)NC(C)C)C1`, where the note is “30.3 µM, […]”, the “Percent Effect” value is reported as 10.96%. As for `CCCS(=O)(=O)CC(=O)N1CCN(CC2CC2)c2ccccc21`, the “Percent Effect” value (30.3 µM, […]) is recorded as 3.775%.

Consider `COc1ccccc1N1CCN(C(=O)CSCC2CC2)C(C)C1` (stereo not drawn), for which the “Percent Effect” value (30.3 µM, […]) amounted to -23.1%.

For the compound `COc1ccc(C(C)NCc2ccnn2C)cc1Cn1cccn1` (stereo not drawn), where the note is “30.3 µM, […]”, the “Percent Effect” value worked out at 30.62%. Still for that read-out and setting: the figure for `O=S(=O)(c1ccccc1)N1CCC2(CCCN2Cc2ccccc2Cl)C1` (stereo not drawn) is 52.23%; for `Cn1ccnc1C(=O)NC[C@@H]1OC[C@H]2CN(CC3CC3)CC[C@H]21.O=C(O)C(F)(F)F` it is 33.21%. Same read-out and setting: the result for `COCCN1CC[C@H]2CN(Cc3ccc(C)s3)C[C@@H]2C1=O.O=C(O)C(F)(F)F` reads -9.099%. The same measure, in the same setting: the figure for `CC(Cc1cccc(F)c1)C(=O)NS(=O)(=O)c1ccc(F)cc1` (stereo not drawn) is 5.076%; for `CC(CN1CCOCC1)NC(=O)c1cccc2cn[nH]c12` (stereo not drawn) it is 18.62%. Turning to `CN(C)C(=O)c1cc2ncc(C(=O)NC3CCCC3)cc2n1C`, for the setting “30.3 µM, […]”, the “Percent Effect” value was -2.053%. `Cc1ccc(CNC2CCCN(Cc3noc(C4CC4)n3)C2)s1` (stereo not drawn): the “Percent Effect” value (30 µM) was 1.737%. Same read-out and setting: the result for `Cc1ccsc1CNC1CCCN(Cc2noc(C3CC3)n2)C1` (stereo not drawn) reads 29.68%; that for `Cc1ncccc1CNC1CCCN(Cc2noc(C3CC3)n2)C1` (stereo not drawn), 51.55%. In the case of `CCc1cc(N2CCC(Nc3ccc(Cl)cn3)CC2)ncn1`, under “30.3 µM, […]”, the “Percent Effect” value stood at 39.5%.

For the compound `CCc1cc(N2CCC(NCc3ccc(C)o3)CC2)ncn1`, where the note is “30.3 µM, […]”, the “Percent Effect” value is on record as 57.16%. In the case of `Cc1ccc(N2CCCC(NCc3ccc(C)o3)C2)nn1` (stereo not drawn), the “Percent Effect” value (30 µM, 30.03 µM) turned out to be 1.465%. For the compound `COc1c(CNCCNC(=O)c2ccccc2)c(C)nn1C.Cl`, the “Percent Effect” value (30 µM) is recorded as 37.81%. As to `Cc1nc(C)n(CC2CCCCN2CCOc2cccc(C#N)c2)n1` (stereo not drawn), where the note is “30 µM”, the “Percent Effect” value was determined as 14.77%. Consider `Cc1noc(C(C)N2CCN(c3ncnc4ccccc34)CC2)n1` (stereo not drawn), for which, for the setting “30.3 µM, […]”, the “Percent Effect” value was -13.38%.

For the compound `CCc1noc(C(C)N2CCN(c3ncnc4sccc34)CC2)n1` (stereo not drawn), the “Percent Effect” value (30.3 µM, […]) is on record as 17.92%.

Consider `Cc1noc(C(C)N2CCN(c3ncnc4sccc34)CC2)n1` (stereo not drawn), for which, for the setting “30.3 µM, […]”, the “Percent Effect” value worked out at 61.64%.
